The source of these data is paper PMC7819943, “Rice protein-binding microarrays: a tool to detect cis-acting elements near promoter regions in rice”.

Whole data set: some 35,000 sequences, median “fluorescence intensity (a.u.)” near 10,000, cut for the highest 2% near 52,000. Many of the other results were omitted from the sample, so the highest values are more common in it than they were.

This assay concerns the target T1, OsWOX13 (Oryza sativa, UniProt Q5QMM3 1-267).
T1 sequence: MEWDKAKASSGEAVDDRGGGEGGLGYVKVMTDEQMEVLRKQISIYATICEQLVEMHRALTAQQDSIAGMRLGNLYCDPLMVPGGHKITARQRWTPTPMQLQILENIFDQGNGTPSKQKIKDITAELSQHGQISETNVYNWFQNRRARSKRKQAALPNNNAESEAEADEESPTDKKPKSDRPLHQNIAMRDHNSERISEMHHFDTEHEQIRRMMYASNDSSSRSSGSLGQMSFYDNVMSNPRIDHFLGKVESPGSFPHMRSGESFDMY
Kind of assay: protein-binding microarray (RPBM); PBS, 2% BSA, 51.3 ng/ul salmon testes DNA, 50 uM zinc acetate, 200 nM TF, 25 C, 1 h; high values mean tight binding. The settings on record: protein: recombinant; tags: N-terminal polyhistidine and DsRed monomer fusion (pET32a); label: CyDye5-dUTP incorporated in the synthesized complementary strand; 3' TTTTT single-stranded linker to array surface; dsDNA, one strand shown. In outline: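 Transcription factors were each fused at the N-terminus to a polyhistidine tag plus DsRed and expressed in E. coli BL21-CodonPlus before Ni–NTA purification. Binding to a double-stranded custom Agilent array was carried out with 200 nM protein at 25 °C for 1 h in PBS, 2% BSA, salmon testes DNA and 50 µM zinc acetate. The binding signal is per-feature fluorescence intensity, in arbitrary units, on an Axon 4000B scanner.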
For the sequence “TATGATTAAAATTGTTTTGAACCATTGCACGCACCAGCATCGGAGTCACCTAGTGCAG”, the binding signal was 18500 fluorescence intensity (a.u.).
In the case of “ACTTGATTTCTCTGTTGGAAGATGGGTATATTTCGAGACCCGGAGTCACCTAGTGCAG”, the binding signal is 17200 fluorescence intensity (a.u.).
The figure for “TGATGGATTAATATATGATTAATTAAGTATTAGCTTAAACCGGAGTCACCTAGTGCAG” is 13200 fluorescence intensity (a.u.).
With “TTAATTAGACTGACATGTGGGGTCCGCGTGGGTCCCACCACGGAGTCACCTAGTGCAG” the figure was 20200 fluorescence intensity (a.u.); with “TGTAATAGTGGGTTAATTAATTAGCTTGCCAGCTTCAGGGCGGAGTCACCTAGTGCAG”, 21900 fluorescence intensity (a.u.); with “CTACAAAATTAAGCTGATAGCAACATCATTCACACATGGACGGAGTCACCTAGTGCAG”, 4120 fluorescence intensity (a.u.).
With “AGTGTAATTAACTTTCTTCTTCTCTCCAACTGCTTCAGCTCGGAGTCACCTAGTGCAG” the figure was 11200 fluorescence intensity (a.u.); with “TAAGTAATTAATTAATCAATCAATTAATCAATTATTATCCCGGAGTCACCTAGTGCAG”, 52600 fluorescence intensity (a.u.).
As to “TTGGTGATATTGATGGAGCATGTTTTATTTGATAGAATAGCGGAGTCACCTAGTGCAG”, the binding signal is 3390 fluorescence intensity (a.u.).
Consider “TATGAGATATCATTTAATTATATAATAAATATAATGATGTCGGAGTCACCTAGTGCAG”, for which the binding signal is 4610 fluorescence intensity (a.u.).
The figure for “TGTGATTGAGGGAGTTAATTAGGACAAGTTAATAAGTGGCCGGAGTCACCTAGTGCAG” is 64500 fluorescence intensity (a.u.); for “GTTGATGGGCAGCTTAATTACGGCCCGCCTGTTTAGCCAACGGAGTCACCTAGTGCAG” it is 17500 fluorescence intensity (a.u.); for “TCGATCTCCATTAATTATCCAACGACGACACGACGACGCACGGAGTCACCTAGTGCAG” it is 5720 fluorescence intensity (a.u.).
On to “GTTGTACCACTGATTGGACTGCCTGCTTACCGATAATTAACGGAGTCACCTAGTGCAG”, for which the binding signal is 24500 fluorescence intensity (a.u.).
With “GAATAGACCGAAATTAATTAAGGCAGTAATCACCCAGATGCGGAGTCACCTAGTGCAG” the figure was 16100 fluorescence intensity (a.u.); with “ACCAATTATAAACACAAGTTAATGGGCAAATGACATGGAACGGAGTCACCTAGTGCAG”, 11500 fluorescence intensity (a.u.).
The figure for “ATGATTTGCATGATTGCTTGCTTGCTTGCTGCTATGGCCACGGAGTCACCTAGTGCAG” is 62700 fluorescence intensity (a.u.); for “AAGTTATATATATTGATGATTTATACAACTTTGTTGGTGACGGAGTCACCTAGTGCAG” it is 3620 fluorescence intensity (a.u.).
For the sequence “ATGATTAATACTTAATTAATTATGTGCGCTCATGGATCACCGGAGTCACCTAGTGCAG”, the binding signal was 56400 fluorescence intensity (a.u.).
The figure for “TGTGTCATGTTCTGATTGGCTGTGGTTGGTTTGATTTTCTCGGAGTCACCTAGTGCAG” is 21100 fluorescence intensity (a.u.); for “ATATAGATTTACGTTGGATTTATACTGATTCTAACCAAATCGGAGTCACCTAGTGCAG” it is 13600 fluorescence intensity (a.u.).
The figure for “AATTAACGGAGGAAACTCCAATCAGATACGCAGACGGACACGGAGTCACCTAGTGCAG” is 8430 fluorescence intensity (a.u.).
As for “TTTAAATTTTAATGATCGGTGATTTTGTGCAGGGAAAACGCGGAGTCACCTAGTGCAG”, the binding signal was 24200 fluorescence intensity (a.u.).
The figure for “ATATGATTAAACTCAAGTATAGTTGAGGGACGTAAATTGGCGGAGTCACCTAGTGCAG” is 19700 fluorescence intensity (a.u.); for “ATAAATAAACTTATTTTGAGATAATGGTGTAATAGTGTAGCGGAGTCACCTAGTGCAG” it is 5300 fluorescence intensity (a.u.); for “GCTTAAATTAATATACCTGAACCGGCGAGCATTTAAATTTCGGAGTCACCTAGTGCAG” it is 5370 fluorescence intensity (a.u.).
The figure for “GTGCTAATATAATTTAAATAACTAGTTTGACGGACAAATCCGGAGTCACCTAGTGCAG” is 10800 fluorescence intensity (a.u.).
Take “AGTTATAATGGAATTAATTATAATTATAGTATAGTTAGATCGGAGTCACCTAGTGCAG”: the binding signal was 28600 fluorescence intensity (a.u.).
With “CAAATTGGTGGGTGATTGCTAATTTATAACTGTTCGTATTCGGAGTCACCTAGTGCAG” the figure was 64100 fluorescence intensity (a.u.); with “ATGATAGATTAAATCAAATTATCATGTTATGGGTATAGCCCGGAGTCACCTAGTGCAG”, 53200 fluorescence intensity (a.u.).
With “TGCTAATGGACTTATTACTTTTGCTTGCTTTAATTTTGCCCGGAGTCACCTAGTGCAG” the figure was 14600 fluorescence intensity (a.u.).
Turning to “TACAAATAGACTTGAATAAATGTTTATCTATTTTGTGTTGCGGAGTCACCTAGTGCAG”, the binding signal was 16800 fluorescence intensity (a.u.).
Turning to “GTTTATTTATAATTATATTATATTAATATTGTTTGAAAATCGGAGTCACCTAGTGCAG”, the binding signal is 8200 fluorescence intensity (a.u.).
With “GGCTGACGTCTAAATAAATTTTGAGTAAATTACATTAGCGCGGAGTCACCTAGTGCAG” the figure was 15600 fluorescence intensity (a.u.); with “AGTTAATTAATTAGTCCATCCAAGGAAGGAGTATATGATTCGGAGTCACCTAGTGCAG”, 55800 fluorescence intensity (a.u.).
For the sequence “TATCTGATGAGAGCAGATTGCCACACATCACAGCATGCAGCGGAGTCACCTAGTGCAG”, the binding signal is 10300 fluorescence intensity (a.u.).
Take “TCACCTTGATTTCAATCATTGGACAAGTGTCCTAGAAAGTCGGAGTCACCTAGTGCAG”: the binding signal is 55300 fluorescence intensity (a.u.).
The figure for “CAACCAATAAATTAGAACTCCATCTCGATCATGGTGTTATCGGAGTCACCTAGTGCAG” is 4370 fluorescence intensity (a.u.); for “TCCACTCAATCTTCTGTTTCTATTTCCCCGTAATCGAAGCCGGAGTCACCTAGTGCAG” it is 4630 fluorescence intensity (a.u.).
With “CTTTGACAGATTGGTGGGAGATAAGAGAAATGAGGAGGTGCGGAGTCACCTAGTGCAG” the figure was 51900 fluorescence intensity (a.u.); with “CTAGTAATTACAAACATTGGAACTGAGTTTTGGTTGGGGTCGGAGTCACCTAGTGCAG”, 23800 fluorescence intensity (a.u.); with “GGATGAAATTAGCCCATCAGCAATTACGTGTAGGCCGTAGCGGAGTCACCTAGTGCAG”, 3690 fluorescence intensity (a.u.).
Take “AAACAAATGATTTTATTCATTTACTCATTCATCATATCACCGGAGTCACCTAGTGCAG”: the binding signal was 10300 fluorescence intensity (a.u.).
For “GTAGTTAACCATTTAACCTGATGATGTGAGGACGAAAGAACGGAGTCACCTAGTGCAG”, the binding signal was 4950 fluorescence intensity (a.u.).
With “TATTAAACGAATTATCACAAAATTATAGATTTATCATGTTCGGAGTCACCTAGTGCAG” the figure was 3760 fluorescence intensity (a.u.); with “TGAGTAATTGATAGTGACACGGCTATCCAACCAATCCAGGCGGAGTCACCTAGTGCAG”, 65100 fluorescence intensity (a.u.).
The figure for “TTCTGATCACAGATCAATTACTCTTGATCGCCCATTTATTCGGAGTCACCTAGTGCAG” is 9590 fluorescence intensity (a.u.); for “AGTAGTTAATTGGATTGGGCCGGGCCCACCGGCCCACGGCCGGAGTCACCTAGTGCAG” it is 30300 fluorescence intensity (a.u.); for “TAATTTATTAATTTATTATTAGAGTATATATATTTCAAGACGGAGTCACCTAGTGCAG” it is 6800 fluorescence intensity (a.u.).
The figure for “ATATTGATGTTAATGAATCTAAATAGATATATATGTCTAGCGGAGTCACCTAGTGCAG” is 5520 fluorescence intensity (a.u.); for “CGTTTCTGATTTGATTCTTCCAAATTTTGGGTTCCTGATTCGGAGTCACCTAGTGCAG” it is 24800 fluorescence intensity (a.u.).
“ATAATAATTAGTCATAAAGACAAGTGCTTATGCCCACTTACGGAGTCACCTAGTGCAG”: the binding signal is 16700 fluorescence intensity (a.u.).
For the sequence “TTGACTATAATTGATTTGGATAGTTGGCTATAATAAACCTCGGAGTCACCTAGTGCAG”, the binding signal was 54500 fluorescence intensity (a.u.).
On to “CACTTGATTAATTTATCCTCTCCTCGCGTCGCTGTCGCGTCGGAGTCACCTAGTGCAG”, for which the binding signal is 52700 fluorescence intensity (a.u.).
The figure for “CTAAATTATACGGAGATGATAATGTAGTTACAGTGCAGTTCGGAGTCACCTAGTGCAG” is 21900 fluorescence intensity (a.u.); for “TATATATATATAATTATGCATCCTGGTTAGCAATTAATGTCGGAGTCACCTAGTGCAG” it is 3400 fluorescence intensity (a.u.).
The figure for “TTCGGATTGATTGTTGAGACAAATCTCGTAGAACACGGAACGGAGTCACCTAGTGCAG” is 62900 fluorescence intensity (a.u.); for “AACTTAATTTGATAAGAAAATTTAGTGGAGTCACCACAAGCGGAGTCACCTAGTGCAG” it is 44100 fluorescence intensity (a.u.).
With “CTTACGTGTAAATTGAAATTACATTGTAATTTACATTTGACGGAGTCACCTAGTGCAG” the figure was 34200 fluorescence intensity (a.u.).
